Source: PubChem BioAssay (National Center for Advancing Translational Sciences (NCATS))
aSyn yeast inh: inhibitors of alpha-synuclein toxicity in yeast. Yeast expressing alpha-synuclein, growth rescue, BacTiter-Glo, 24 h. Potency, µM (doses to about 46.1 µM), inactives show at the top dose growth rescue (activation), most hits filed as activators. actives 0.14% (n = 370,000). AID 652106; note: % of control where 0% means no effect; nearly all actives have a fitted effect of over 65% in size
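Screening used galactose-induced yeast with toxic alpha-synuclein levels, exposed to compound for 24 hr at 30 deg C. Cell growth, read with BacTiter-Glo luminescence, gave the measured signal.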
Abeta rescue: compounds reversing amyloid beta toxicity in yeast; actives 0.063% (n = 410,000); yeast expressing A-beta42, growth rescue, OD600, 48 h; response scale: 0% DMSO, 100% iron-clioquinol control; Potency, µM (series often up to 46.1 µM), hits mostly activators; note: nearly all actives have a fitted effect of over 55% in size
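Yeast growth medium received pinned compounds, then yeast cells expressing toxic A-beta were added; plates incubated at 30 C for 48 hr. Growth read as absorbance at 600 nm, normalized to DMSO and equimolar FeCl3 plus clioquinol controls.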
Mito fusion act: blocks mitochondrial division or promotes mitochondrial fusion. AID 485298. actives 0.23% (n = 320,000). S. cerevisiae fusion-defective mutant growth rescue, CellTiterGlo 48 h. Potency, µM (series often up to 46.1 µM), inactives show top-dose growth rescue (activation), hits mostly activators; note: % of control where 0% means no effect; nearly all actives have a fitted effect of over 45% in size
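Compounds are tested for their ability to restore growth of mitochondrial fusion-defective yeast strains at non-permissive 37C in YPEG medium over 48 hours. Viability is quantified by luciferase luminescence.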
TDP-43 yeast inh: TDP-43 toxicity inhibition in yeast; TDP-43 expressing yeast growth rescue, BacTiter-Glo, 24 h; Potency, µM (titrated, usually from 46.1 µM), for inactives: top-dose growth rescue (activation), actives largely listed as activators; actives 1.8% (n = 410,000); AID 652104; note: % of control where 0% means no effect; nearly all actives have a fitted effect of over 50% in size
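Yeast cells expressing TDP-43 under galactose induction are exposed to compounds for 24 hr at 30 deg C. BacTiter-Glo luminescence measures growth, so protective compounds score as activators.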
FUS yeast rescue: FUS proteinopathy suppression in yeast. S. cerevisiae FUS-expressing, growth rescue, OD600, 24 h. Potency, µM (titrated, usually from 76.6 µM), actives largely listed as activators. actives 0.24% (n = 390,000). AID 1347120;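 note: plate controls were DMSO vehicle for no effect and reference control for full effect; nearly all actives have a fitted effect of over 55% in size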
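Galactose (2%) drives FUS expression in yeast precultured in raffinose; seeding density OD 0.005. Test compounds incubated 24hr at 30C and 99% humidity before absorbance at 600 nm was measured.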
* marks the source's active call; other numbers are inactive results; ! = not active in a repeat; [ ] = another dose, or the depositor's remark. Only some compounds are listed: those with a hit (about 2.2% of all), similar ones and a draw of the others. Calls come from the whole dose curve; as a rule, active = well fitted curve in the direction sought with a large enough effect; inconclusive = small, poorly fitted or top-dose-only effect, or another doubt; inactive = no such curve, though single readings can be large; an effect the other way counts as inactive or inconclusive. Potency is the fitted concentration of half-maximal effect.

`O=C(COC(=O)c1ccc2ncsc2c1)NCc1cccc(Cl)c1` gave aSyn yeast inh 8%, Abeta rescue inactive, Mito fusion act 16%, TDP-43 yeast inh 28µM* and FUS yeast rescue inactive.
Screening S=c1[nH]nc(-c2cc3ccccc3o2)n1Cc1ccccc1 returned aSyn yeast inh -13%, Abeta rescue inactive, Mito fusion act 14µM*, TDP-43 yeast inh -14% and FUS yeast rescue inactive.
Screening c1ccc(OCc2nc(-c3ccncc3)no2)cc1 returned aSyn yeast inh 4%, Abeta rescue inactive, Mito fusion act 4%, TDP-43 yeast inh 11µM* and FUS yeast rescue inactive.
Screening CSc1cccc(NC(=O)C2CCCN(S(=O)(=O)c3ccc4c(c3)CCCN4C(C)=O)C2)c1 (stereo not given) returned Abeta rescue inactive, TDP-43 yeast inh -4% and FUS yeast rescue inconclusive.
COc1ccc(CN(Cc2ccccc2)C(=O)c2cccc(C#N)c2)cc1COc1ccc(NC(C)=O)cc1 was read as aSyn yeast inh -6%.
For CCCCOc1ccc(NC(=O)Nc2nnc(C)s2)cc1 the results were aSyn yeast inh 1.3µM*, Abeta rescue inactive, Mito fusion act 17%, TDP-43 yeast inh 7% and FUS yeast rescue inactive.
Screening COc1ccc(-c2nc(CSCC(=O)N3CCN(c4ccccc4F)CC3)c(C)o2)cc1 returned Abeta rescue inactive, TDP-43 yeast inh 0% and FUS yeast rescue inconclusive.
`CCc1ccc(NC(=O)c2noc(C(C)C)c2[N+](=O)[O-])cc1` gave aSyn yeast inh 2%, Abeta rescue inactive, Mito fusion act -2%, TDP-43 yeast inh 11µM* and FUS yeast rescue inactive.
For O=C(N/N=C/C(Cl)=C/c1ccccc1)c1ccc2c(c1)OCO2 the results were aSyn yeast inh -1%, Abeta rescue inactive, Mito fusion act 4%, TDP-43 yeast inh 5% and FUS yeast rescue inactive.
For CCCS(=O)(=O)c1ncc(Cl)c(C(=O)N(Cc2ccccc2)Cc2ccco2)n1 the results were aSyn yeast inh 23%, Abeta rescue inactive, TDP-43 yeast inh 16µM* and FUS yeast rescue inactive.
For COc1ccc(N2COC3c4cccc5cccc(c45)C32)cc1 (stereo not given) the results were aSyn yeast inh -6%, Abeta rescue inactive, Mito fusion act 0%, TDP-43 yeast inh 11µM* and FUS yeast rescue inactive.
`O=C(NC(=S)Nc1ccc(N2CCOCC2)c(Cl)c1)c1cccs1` gave aSyn yeast inh -2%, Abeta rescue inconclusive, Mito fusion act 21%, TDP-43 yeast inh 9% and FUS yeast rescue inactive.
Cc1ccccc1CNC(=O)c1ccc2ccccc2n1 was read as aSyn yeast inh 12%, Abeta rescue inactive, Mito fusion act inconclusive, TDP-43 yeast inh 16µM* and FUS yeast rescue inactive.
`CC(C)Oc1ccc(CSC(=N)N)cc1` gave aSyn yeast inh -3%, Abeta rescue inactive, Mito fusion act 2%, TDP-43 yeast inh 0% and FUS yeast rescue inactive.
CC(C)(Cc1cc(CC(C)(C)C(=O)O)cc(C(C)(C)C)c1)C(=O)O was read as aSyn yeast inh 3%, Abeta rescue inactive, Mito fusion act 3%, TDP-43 yeast inh 35µM* and FUS yeast rescue inactive.
Screening COc1ccc(-c2ccc(=O)n(Cc3cccc([N+](=O)[O-])c3)n2)cc1 returned aSyn yeast inh 1%, Mito fusion act -5%, TDP-43 yeast inh 18µM* and FUS yeast rescue inactive.
CC(C)C1C(=O)N(Cc2cn(Cc3ccco3)nn2)CCS(=O)(=O)N1Cc1ccc(-c2ccc(Cl)c(Cl)c2)cc1 (stereo not given) was read as aSyn yeast inh 15%, Abeta rescue inactive, TDP-43 yeast inh 28% and FUS yeast rescue inconclusive.
Screening CSc1nc(N)n2nc(C(C)(C)C)cc2n1 returned aSyn yeast inh -15%, Abeta rescue inactive, Mito fusion act 0%, TDP-43 yeast inh 18µM* and FUS yeast rescue inactive.
COc1cc(C(=O)NCc2nnnn2-c2ccc(C)c(C)c2)cc(OC)c1OC was read as Abeta rescue inactive, TDP-43 yeast inh 9% and FUS yeast rescue inactive.
For Clc1ccc(N2CCN(Cc3c[nH]c4ncccc34)CC2)cc1 the results were aSyn yeast inh 4%, Abeta rescue inactive, Mito fusion act 7.3µM*!, TDP-43 yeast inh 7% and FUS yeast rescue inactive.
Cc1ccc(-c2c(C(=O)N3CCN(c4cccc(C)c4)C(C)C3)oc(=O)c3ccccc23)cc1 (stereo not given) was read as Abeta rescue inactive, TDP-43 yeast inh 14µM* and FUS yeast rescue inactive.
`COC(=O)[C@]12C[C@H](CC(=O)NCCc3ccccc3OC)C(=O)N(Cc3cccc4ccccc34)C1=C[C@H](COCc1ccccc1)O[C@@H]2C` gave FUS yeast rescue 16µM*.
CCOC(=O)c1[nH]c(C)c(CCC(=O)Nc2c(C)cc(C)cc2C)c1C was read as Abeta rescue inactive, TDP-43 yeast inh 1%[9.22 µM] and FUS yeast rescue inactive.
For CCN1CCCC1CN(Cc1cc2ccc(C)cc2[nH]c1=O)C(=S)Nc1ccccc1OC (stereo not given) the results were aSyn yeast inh 6%, Abeta rescue inactive, Mito fusion act 1% and TDP-43 yeast inh 0%.
`COc1cc2oc3ccc(C#Cc4ccccn4)cc3c(=O)c2cc1OC` gave aSyn yeast inh 13µM*, Abeta rescue inactive, TDP-43 yeast inh 9% and FUS yeast rescue inactive.
Screening O=C(Nc1cccc(C(F)(F)F)c1)c1cccnc1NCCO returned aSyn yeast inh 0%, Abeta rescue inactive, Mito fusion act -5%, TDP-43 yeast inh 4% and FUS yeast rescue inactive.
For Cn1c(=O)c2c(nc(CN3CCc4ccccc4C3)n2Cc2cccc(Cl)c2)n(C)c1=O the results were aSyn yeast inh 19%, Abeta rescue inactive, Mito fusion act -10%, TDP-43 yeast inh 20µM* and FUS yeast rescue inconclusive.
`Cc1ccc(OCc2cc(C(=O)N3CCC(C(O)C(C)C)CC3)no2)cc1C` (stereo not given) gave aSyn yeast inh 12%, Abeta rescue inactive, Mito fusion act -17%, TDP-43 yeast inh 16µM* and FUS yeast rescue inconclusive.
Screening COc1ccc([N+](=O)[O-])cc1NCc1cccc([N+](=O)[O-])c1 returned aSyn yeast inh -2%, Abeta rescue inactive, Mito fusion act inconclusive, TDP-43 yeast inh 11µM* and FUS yeast rescue inactive.
Cc1cccc(C)c1OCc1cccc(C2Nc3ccccc3C(=O)N2Cc2ccco2)c1 (stereo not given) was read as FUS yeast rescue inactive.
For CC(C)=CCC[C@](C)(O[C@@H]1O[C@H](CO[C@@H]2OC[C@H](O[C@@H]3OC[C@@H](O)[C@H](O)[C@H]3O)[C@H](O)[C@H]2O)[C@@H](O)[C@H](O)[C@H]1O)C1CC[C@]2(C)C1[C@H](O)CC1[C@@]3(C)CC[C@H](O)C(C)(C)C3[C@@H](O)C[C@]12C (stereo not given in full) the results were aSyn yeast inh 0%, Abeta rescue inactive, TDP-43 yeast inh 5% and FUS yeast rescue inactive.
